These results are taken from the supplement of paper PMC10670038.

Structures can show the parent of a compound that is named as a salt. ± gives the standard deviation of the averaged measurements. The full ranking holds about 2,000 compounds; the median of “relative cell viability vs DMSO, compound alone” is about 1.1, and the lowest 2% start at about 0.29. What follows is part of a selection rich in the lowest values, with near analogues and random picks from the rest.

The test system of the experiment is TE10. Description: relative cell viability vs DMSO, compound alone (fraction); TE10 is an esophageal squamous carcinoma line; higher = less cytotoxic. The following applies: 2 µM; 48 h. Here is the method: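 TE10 ESCC cells (1,000/well, 384-well plates) were treated with Selleck bioactive library compounds at 2 uM alone for 48 h. Viability was read by CellTiter-Glo and expressed relative to DMSO wells. Two technical replicates (A, B).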
The compound `CC[C@@H](C)Nc1cc(C(=O)N[C@H]2C[C@H]3CC[C@@H](C2)N3c2ccc(C(=O)C3CC3)cn2)c(C)cc1C(N)=O` returned a relative cell viability of 0.449 ± 0.023.
Next, `O=C(O)c1cc(/N=N/c2ccc(S(=O)(=O)Nc3ccccn3)cc2)ccc1O` [Sulfasalazine]: 1.04 ± 0.026; `CCc1nc(-c2cccc(C)c2)c(-c2ccnc(NC(=O)c3ccccc3)c2)s1`: 1.0779 ± 0.0008.
The value for `Cc1ccc([N+](=O)[O-])cc1S(=O)(=O)N(C)/N=C/c1cnc2ccc(Br)cn12` was 0.287 ± 0.012; that for `COc1cc(C(C)=O)ccc1O` [Apocynin] was 1.07 ± 0.059.
In turn, `CCCCOc1c(C(=O)c2c(F)cc(C)cc2F)c[nH]c2nncc1-2` came in with a relative cell viability of 0.904 ± 0.014.
The value for `CCOC(=O)CCNc1cc(N2CCc3ccccc3CC2)nc(-c2ccccn2)n1` was 0.957 ± 0.1; that for `CNC[C@@H](O)c1ccc(O)c(O)c1` [L-Adrenaline] was 1.06 ± 0.028; that for `COCC[n+]1c2c(n(Cc3cnccn3)c1C)C(=O)c1ccccc1C2=O` [YM155 (Sepantronium Bromide)] was 0.0556 ± 0.0047.
Compound `CC1(C)S[C@@H]2[C@H](NC(=O)[C@H](NC(=O)N3CCNC3=O)c3ccccc3)C(=O)N2[C@H]1C(=O)O` [Azlocillin sodium salt] had a relative cell viability of 1.09 ± 0.026.
The value for `CC(C)(OCc1nn(Cc2ccccc2)c2ccccc12)C(=O)O` [Bindarit] was 1.1 ± 0.053; that for `C=C[C@]1(C)C[C@@H](OC(=O)CS[C@@H]2C[C@H]3CC[C@@H](C2)N3C)[C@]2(C)[C@H](C)CC[C@]3(CCC(=O)[C@H]32)[C@@H](C)[C@@H]1O` [Retapamulin] was 1.29 ± 0.028; that for `CCC[C@@H]1C[C@@H](C(=O)N[C@@H]([C@H]2O[C@H](SC)[C@H](O)[C@@H](O)[C@H]2O)[C@@H](C)O)N(C)C1` [Lincomycin HCl] was 1.12 ± 0.073.
Consider `CCC(=O)Nc1cccc(Oc2nc(Nc3ccc(N4CCN(C)CC4)cc3OC)ncc2Cl)c1`, for which the relative cell viability turned out to be 1.16 ± 0.059.
The value for `Clc1ccc(Nc2nnc(Cc3ccncc3)c3ccccc23)cc1` [Vatalanib (PTK787) 2HCl] was 1.16 ± 0.022; that for `Cc1[nH]c2ccccc2c1CCNCc1ccc(/C=C/C(=O)NO)cc1` [Panobinostat (LBH589)] was 0.0672 ± 0.00084.
Next, `CN(C)Cc1ccc(S(=O)(=O)n2ccc(/C=C/C(=O)NO)c2)cc1` [Resminostat]: 0.908 ± 0.028.
Compound `Cc1[nH]c2ccccc2c1CCNC(=O)c1cccs1` returned a relative cell viability of 1.08 ± 0.069.
The value for `COc1ccc(-c2coc3cc(O)ccc3c2=O)cc1` [Formononetin] was 0.901 ± 0.044; that for `O=C(O)c1ccc(C=C2SC(=S)N(c3cccc(C(F)(F)F)c3)C2=O)cc1` was 1.04 ± 0.026.
On to `O=C(CCCN1CC=C(n2c(=O)[nH]c3ccccc32)CC1)c1ccc(F)cc1` [Droperidol], for which the relative cell viability was found to be 1.08 ± 0.044.
Next, `Cc1ccc(S(=O)(=O)c2ccc([N+](=O)[O-])o2)cc1`: 0.286 ± 0.0092; `NC(=O)N/N=C/c1ccc([N+](=O)[O-])o1` [Nitrofural]: 1.02 ± 0.057; `COc1ccc(/C=C/C(=O)C2(C(=O)/C=C/c3ccc(OC)c(OC)c3)CCCCC2)cc1OC`: 0.726 ± 0.088.
Next, `Cc1c(F)cc(C(=O)NC2CC2)cc1-c1ccc(C(=O)NCC(C)(C)C)cn1`: 0.959 ± 0.18; `Cc1c(Nc2ncccc2C(=O)O)cccc1C(F)(F)F` [Flunixin Meglumin]: 0.994 ± 0.028; `COc1cc2c(cc1OC)CN(CCc1ccc(NC(=O)c3cccc4c(=O)c5cccc(OC)c5[nH]c34)cc1)CC2`: 1.03 ± 0.056.
The value for `CNCCc1ccccn1` [Betahistine 2HCl] was 0.903 ± 0.18.
In the case of `COC1=CC(=O)C[C@@H](C)[C@]12Oc1c(Cl)c(OC)cc(OC)c1C2=O` [Griseofulvin], the relative cell viability was 1.12 ± 0.06.
Compound `O[C@@H](COc1cccc2ncccc12)CN1CCN(C2c3ccccc3[C@@H]3[C@H](c4ccccc42)C3(F)F)CC1` (stereo partly specified) registered a relative cell viability of 1.14 ± 0.082.
Next, `CCn1c(N)c(C(=O)NC)c(=O)c2ccc(C#CC(C)(O)COC)nc21` (stereo unspecified): 0.979 ± 0.17; `C#CCC(Cc1cnc2nc(N)nc(N)c2n1)c1ccc(C(=O)N[C@@H](CCC(=O)O)C(=O)O)cc1` (stereo partly specified) [Pralatrexate]: 0.1336 ± 0.00088.
Next, `Cc1nc(=O)c2cc(CN(C)c3ccc(C(=O)N[C@@H](CCC(=O)O)C(=O)O)s3)ccc2[nH]1` [Raltitrexed]: 1.07 ± 0.086; `CN(Cc1cnc2nc(N)nc(N)c2n1)c1ccc(C(=O)N[C@@H](CCC(=O)O)C(=O)O)cc1` [Methotrexate]: 0.143 ± 0.0081.
The value for `CC(C)c1cnn2c(NCc3ccccc3)cc(NCCCCCCN)nc12` was 1.08 ± 0.063; that for `CNC(=O)CN1CCC(Oc2cc3c(Nc4cccc(Cl)c4F)ncnc3cc2OC)CC1` [AZD8931 (Sapitinib)] was 1.21 ± 0.015; that for `Cc1c(C(N)=O)cc([N+](=O)[O-])cc1[N+](=O)[O-]` [Dinitolmide] was 1.0978 ± 0.00018.
`Cc1ccccc1C(C(=O)NC1CCCCC1)N(C(=O)Cn1ccnc1C)c1cccc(F)c1` (stereo unspecified) showed a relative cell viability of 0.989 ± 0.22.
For `CCCCCCCCCCCCCCCC[N+](C)(C)C` [Cetrimonium Bromide (CTAB)], the relative cell viability stood at 1.05 ± 0.039.
Turning to `CC1=NN(c2ccc(C(=O)O)cc2)C(=O)C1=Cc1ccc(-c2cc(C)c(C)cc2[N+](=O)[O-])o1`, the relative cell viability came to 1.04 ± 0.022.
Next, `Nc1nc(CC(=O)Nc2ccc(CCNC[C@H](O)c3ccccc3)cc2)cs1` [Mirabegron]: 0.954 ± 0.11; `NC(=O)c1cccc(-c2cccc(OC(=O)NC3CCCCC3)c2)c1`: 1.17 ± 0.024; `CC#CC(=O)Nc1ccc2ncnc(Nc3cccc(Br)c3)c2c1`: 0.773 ± 0.043.
Next, `CN(C)c1ccc(C(=C2C=CC(=[N+](C)C)C=C2)c2ccc(N(C)C)cc2)cc1` [Crystal Violet]: 0.278 ± 0.006.
The value for `CN(C)C(=O)c1cc2cnc(Nc3ccc(N4CCNCC4)cn3)nc2n1C1CCCC1` was 1.147 ± 0.008.
Consider `Nc1c(CC(=O)O)cccc1C(=O)c1ccc(Br)cc1` [Bromfenac Sodium], for which the relative cell viability amounted to 1.09 ± 0.046.
